# Measured values from the supplement of paper PMC11732987, “Enantioselective OTUD7B fragment discovery through chemoproteomics screening and high-throughput optimisation” (Communications Chemistry, 2025).
# Unmarked numbers belong to inactive results.
# Key:
# Test in all cases: log2 ratio of Biotin-Ahx-Ub-VS probe labelling (fragment/DMSO); higher = less target engagement (more negative = stronger competition), active = hit call of the paper (q ≤ 0.05, log2 ratio ≤ -1)
# Conditions in all cases: compound concentration: 200 uM; treatment time: 3 h
# ALG13 = biological target: T1, ALG13 (UniProt Q9NP73)
# T1 sequence (whole entry): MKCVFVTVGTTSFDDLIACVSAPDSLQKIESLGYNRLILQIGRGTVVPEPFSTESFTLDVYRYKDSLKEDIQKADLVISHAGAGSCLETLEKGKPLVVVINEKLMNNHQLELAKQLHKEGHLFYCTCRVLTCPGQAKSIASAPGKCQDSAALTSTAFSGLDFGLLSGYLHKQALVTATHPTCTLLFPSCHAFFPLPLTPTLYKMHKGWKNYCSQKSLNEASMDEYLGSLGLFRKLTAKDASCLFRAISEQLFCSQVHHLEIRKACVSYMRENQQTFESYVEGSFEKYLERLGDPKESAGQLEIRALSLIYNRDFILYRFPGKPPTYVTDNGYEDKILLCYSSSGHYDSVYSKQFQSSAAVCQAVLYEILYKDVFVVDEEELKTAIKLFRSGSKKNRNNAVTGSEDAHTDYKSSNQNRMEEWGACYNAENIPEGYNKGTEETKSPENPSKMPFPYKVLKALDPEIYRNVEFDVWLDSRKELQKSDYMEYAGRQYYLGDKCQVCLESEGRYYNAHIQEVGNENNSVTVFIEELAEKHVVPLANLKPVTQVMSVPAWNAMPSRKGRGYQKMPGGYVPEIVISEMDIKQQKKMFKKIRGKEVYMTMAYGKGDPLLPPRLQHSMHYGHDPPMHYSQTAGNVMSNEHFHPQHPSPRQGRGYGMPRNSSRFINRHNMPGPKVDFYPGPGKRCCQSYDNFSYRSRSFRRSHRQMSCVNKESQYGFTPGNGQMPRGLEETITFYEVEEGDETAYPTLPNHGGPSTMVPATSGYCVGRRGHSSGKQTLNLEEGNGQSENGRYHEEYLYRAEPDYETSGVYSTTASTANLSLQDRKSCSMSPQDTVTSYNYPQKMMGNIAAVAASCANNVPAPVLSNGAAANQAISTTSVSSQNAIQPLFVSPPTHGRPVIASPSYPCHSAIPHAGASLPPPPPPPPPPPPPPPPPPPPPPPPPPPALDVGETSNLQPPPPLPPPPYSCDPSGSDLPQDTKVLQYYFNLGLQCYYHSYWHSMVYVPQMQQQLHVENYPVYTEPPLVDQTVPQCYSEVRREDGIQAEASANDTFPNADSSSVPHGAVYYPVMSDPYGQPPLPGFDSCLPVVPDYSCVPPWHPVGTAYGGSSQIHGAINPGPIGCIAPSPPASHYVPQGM
# How it was run: (§1)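 Using Biotin-Ahx-Ub-VS at 0.5 µM final for 1 h, DUBs were labelled in HEK293T lysate (495 µg per sample) that had first been treated in triplicate with fragment at 200 µM or vehicle for 3 h. NeutrAvidin enrichment, LysC and trypsin digestion and diaPASEF LC-MS/MS followed. Spectronaut label-free quantities were global-median-normalised. Values are average log2 fragment/vehicle ratios by unpaired t-test, using proteins with ≥2 unique peptides.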
# ATXN3 = ATXN3 (UniProt P54252)
# How it was run: as §1
# BAP1 = biological target: T2, BAP1 (UniProt Q92560)
# T2 sequence (whole entry): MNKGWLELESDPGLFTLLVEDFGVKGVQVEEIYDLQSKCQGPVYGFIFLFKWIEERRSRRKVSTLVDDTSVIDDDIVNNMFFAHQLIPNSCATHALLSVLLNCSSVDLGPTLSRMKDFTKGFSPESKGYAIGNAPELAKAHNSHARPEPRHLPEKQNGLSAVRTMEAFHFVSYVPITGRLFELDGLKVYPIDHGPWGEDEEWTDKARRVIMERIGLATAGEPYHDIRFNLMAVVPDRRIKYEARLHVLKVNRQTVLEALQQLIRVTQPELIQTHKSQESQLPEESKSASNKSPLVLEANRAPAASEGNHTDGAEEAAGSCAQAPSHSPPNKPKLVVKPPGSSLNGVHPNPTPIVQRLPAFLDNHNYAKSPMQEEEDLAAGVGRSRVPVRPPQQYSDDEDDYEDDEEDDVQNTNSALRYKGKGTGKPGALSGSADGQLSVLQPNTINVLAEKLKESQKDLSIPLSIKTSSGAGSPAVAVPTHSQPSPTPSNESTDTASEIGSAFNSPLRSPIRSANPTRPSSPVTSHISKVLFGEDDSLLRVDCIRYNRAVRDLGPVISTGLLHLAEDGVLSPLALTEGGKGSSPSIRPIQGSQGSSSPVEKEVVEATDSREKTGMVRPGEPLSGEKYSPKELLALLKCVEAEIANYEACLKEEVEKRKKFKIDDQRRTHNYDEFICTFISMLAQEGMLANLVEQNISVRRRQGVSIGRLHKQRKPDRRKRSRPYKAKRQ
# How it was run: as §1
# EIF3F = EIF3F (UniProt O00303)
# How it was run: as §1
# EIF3H = EIF3H (UniProt O15372)
# How it was run: as §1
# FAM105A = biological target: T3, FAM105A (UniProt Q9NUU6)
# T3 sequence (whole entry): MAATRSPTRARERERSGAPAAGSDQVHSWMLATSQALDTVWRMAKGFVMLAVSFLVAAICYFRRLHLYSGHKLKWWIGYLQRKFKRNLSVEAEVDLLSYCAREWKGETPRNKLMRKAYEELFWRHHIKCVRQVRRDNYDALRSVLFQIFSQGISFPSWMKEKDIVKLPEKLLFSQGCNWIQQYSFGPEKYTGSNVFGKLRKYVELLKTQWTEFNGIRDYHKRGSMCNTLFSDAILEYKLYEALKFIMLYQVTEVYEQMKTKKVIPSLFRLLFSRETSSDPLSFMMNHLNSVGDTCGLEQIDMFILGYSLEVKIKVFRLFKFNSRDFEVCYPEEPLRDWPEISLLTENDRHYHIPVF
# How it was run: as §1
# OTUB1 = OTUB1 (UniProt Q96FW1)
# How it was run: as §1
# OTUD4 = biological target: T4, OTUD4 (UniProt Q01804)
# T4 sequence (whole entry): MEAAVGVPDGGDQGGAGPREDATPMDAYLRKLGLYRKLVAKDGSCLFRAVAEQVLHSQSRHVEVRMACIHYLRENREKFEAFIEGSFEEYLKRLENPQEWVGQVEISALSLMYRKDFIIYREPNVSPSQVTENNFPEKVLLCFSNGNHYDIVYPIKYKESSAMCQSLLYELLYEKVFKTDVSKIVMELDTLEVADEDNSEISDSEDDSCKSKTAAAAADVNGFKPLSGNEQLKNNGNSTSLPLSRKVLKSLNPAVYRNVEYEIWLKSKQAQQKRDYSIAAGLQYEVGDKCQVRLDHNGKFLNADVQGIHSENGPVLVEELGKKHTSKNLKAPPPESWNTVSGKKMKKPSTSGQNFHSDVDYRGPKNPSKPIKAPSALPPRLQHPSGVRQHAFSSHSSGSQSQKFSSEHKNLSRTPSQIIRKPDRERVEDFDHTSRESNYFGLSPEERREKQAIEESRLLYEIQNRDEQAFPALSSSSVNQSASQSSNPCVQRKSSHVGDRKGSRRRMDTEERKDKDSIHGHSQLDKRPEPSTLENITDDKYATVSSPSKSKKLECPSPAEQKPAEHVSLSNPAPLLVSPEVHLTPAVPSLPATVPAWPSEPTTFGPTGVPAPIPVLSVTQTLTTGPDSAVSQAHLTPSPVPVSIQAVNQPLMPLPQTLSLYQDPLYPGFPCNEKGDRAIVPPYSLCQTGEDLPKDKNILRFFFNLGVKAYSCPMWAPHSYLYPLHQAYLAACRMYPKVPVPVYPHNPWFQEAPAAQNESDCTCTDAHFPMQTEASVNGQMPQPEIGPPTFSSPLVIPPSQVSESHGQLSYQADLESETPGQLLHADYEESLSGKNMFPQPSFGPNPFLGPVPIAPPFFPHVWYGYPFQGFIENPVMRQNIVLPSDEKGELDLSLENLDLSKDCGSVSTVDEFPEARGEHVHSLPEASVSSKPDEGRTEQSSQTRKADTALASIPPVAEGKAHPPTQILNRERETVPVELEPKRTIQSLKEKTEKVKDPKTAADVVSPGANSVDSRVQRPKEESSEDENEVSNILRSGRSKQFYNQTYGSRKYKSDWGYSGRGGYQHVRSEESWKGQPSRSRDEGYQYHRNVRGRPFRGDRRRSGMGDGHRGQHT
# How it was run: as §1
# OTUD5 = biological target: T5, OTUD5 (UniProt Q96G74)
# T5 sequence (whole entry): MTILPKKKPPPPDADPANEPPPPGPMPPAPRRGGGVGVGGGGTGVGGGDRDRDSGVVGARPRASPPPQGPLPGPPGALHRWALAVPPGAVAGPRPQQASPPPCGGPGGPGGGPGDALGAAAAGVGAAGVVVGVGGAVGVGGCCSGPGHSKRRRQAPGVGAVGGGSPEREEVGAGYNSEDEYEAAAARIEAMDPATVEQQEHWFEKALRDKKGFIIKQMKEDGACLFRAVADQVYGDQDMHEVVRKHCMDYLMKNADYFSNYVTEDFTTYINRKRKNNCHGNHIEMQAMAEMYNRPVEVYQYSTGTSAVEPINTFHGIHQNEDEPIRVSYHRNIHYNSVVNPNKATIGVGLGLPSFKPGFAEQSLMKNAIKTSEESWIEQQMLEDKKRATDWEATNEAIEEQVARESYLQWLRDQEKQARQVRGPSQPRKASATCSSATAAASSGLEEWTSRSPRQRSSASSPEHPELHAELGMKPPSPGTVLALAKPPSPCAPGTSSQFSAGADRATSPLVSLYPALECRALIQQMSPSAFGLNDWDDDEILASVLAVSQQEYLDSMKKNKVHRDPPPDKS
# How it was run: as §1
# Chain of EIF3H (O15372 whole entry): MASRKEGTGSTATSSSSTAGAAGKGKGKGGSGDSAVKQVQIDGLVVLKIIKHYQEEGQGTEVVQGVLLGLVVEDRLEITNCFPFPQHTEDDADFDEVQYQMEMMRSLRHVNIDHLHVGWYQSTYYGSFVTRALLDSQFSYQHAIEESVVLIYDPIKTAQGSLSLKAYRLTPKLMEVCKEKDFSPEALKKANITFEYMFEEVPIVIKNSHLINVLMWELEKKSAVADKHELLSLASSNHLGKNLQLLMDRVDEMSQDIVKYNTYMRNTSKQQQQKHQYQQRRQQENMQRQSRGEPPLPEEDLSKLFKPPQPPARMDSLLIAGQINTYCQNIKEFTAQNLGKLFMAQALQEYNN
# Chain of ATXN3 (P54252 whole entry): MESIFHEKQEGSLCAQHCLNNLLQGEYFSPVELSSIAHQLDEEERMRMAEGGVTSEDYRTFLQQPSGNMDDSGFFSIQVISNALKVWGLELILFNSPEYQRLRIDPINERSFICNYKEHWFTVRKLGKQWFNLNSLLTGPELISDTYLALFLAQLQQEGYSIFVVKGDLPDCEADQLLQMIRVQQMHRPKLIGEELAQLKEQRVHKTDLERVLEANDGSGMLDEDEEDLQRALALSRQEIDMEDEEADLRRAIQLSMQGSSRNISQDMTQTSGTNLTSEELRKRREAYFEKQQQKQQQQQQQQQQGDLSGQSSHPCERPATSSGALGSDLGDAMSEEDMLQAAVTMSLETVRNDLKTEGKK
# Chain of OTUB1 (Q96FW1 whole entry): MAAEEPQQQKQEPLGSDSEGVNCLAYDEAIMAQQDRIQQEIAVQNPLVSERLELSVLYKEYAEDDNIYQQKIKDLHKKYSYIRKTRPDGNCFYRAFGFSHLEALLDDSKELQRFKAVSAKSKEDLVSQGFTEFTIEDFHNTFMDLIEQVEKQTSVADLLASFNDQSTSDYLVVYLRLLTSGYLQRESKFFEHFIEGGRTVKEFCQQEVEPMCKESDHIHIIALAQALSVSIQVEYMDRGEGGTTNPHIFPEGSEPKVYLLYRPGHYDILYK
# Chain of EIF3F (O00303 whole entry): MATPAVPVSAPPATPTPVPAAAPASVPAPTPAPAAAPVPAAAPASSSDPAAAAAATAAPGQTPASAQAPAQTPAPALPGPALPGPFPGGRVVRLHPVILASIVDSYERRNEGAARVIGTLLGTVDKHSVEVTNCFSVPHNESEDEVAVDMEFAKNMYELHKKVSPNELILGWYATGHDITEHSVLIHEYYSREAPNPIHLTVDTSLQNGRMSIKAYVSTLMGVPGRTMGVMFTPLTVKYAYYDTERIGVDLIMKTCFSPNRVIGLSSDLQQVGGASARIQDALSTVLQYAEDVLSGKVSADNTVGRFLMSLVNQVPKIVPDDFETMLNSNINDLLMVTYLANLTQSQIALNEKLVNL
structure (smiles),measurement,setting,value
O=C(CCl)Nc1cccc(C(=O)N2CCSCC2)c1,log2 ratio of Biotin-Ahx-Ub-VS probe labelling,ALG13,0.254
same,log2 ratio of Biotin-Ahx-Ub-VS probe labelling,ATXN3,-0.874
same,log2 ratio of Biotin-Ahx-Ub-VS probe labelling,BAP1,-3.62 (active)
same,log2 ratio of Biotin-Ahx-Ub-VS probe labelling,EIF3F,-0.466
same,log2 ratio of Biotin-Ahx-Ub-VS probe labelling,EIF3H,0.0708
same,log2 ratio of Biotin-Ahx-Ub-VS probe labelling,FAM105A,0.0218
same,log2 ratio of Biotin-Ahx-Ub-VS probe labelling,OTUB1,-0.523
same,log2 ratio of Biotin-Ahx-Ub-VS probe labelling,OTUD4,-0.0407
same,log2 ratio of Biotin-Ahx-Ub-VS probe labelling,OTUD5,-0.638
